Results taken from PubChem BioAssay (EPA / NIEHS).
The source made the active and inactive calls. Rule for the calls: active = hit-call score of the fitted dose curve at least 0.9, where 1 is the maximum; inactive = score below 0.9.

Experiments:
Details in all cases: mRNA level, 48 h; actives raise or lower the signal
[1] = read-out: Cyclin D2 (CCND2), CCND2 (gene 894); assay: LTEA_HepaRG_CCND2: Life Technologies and Expression Analysis (LTEA) Assay for Cyclin D2 (CCND2) using HepaRG (AID 2283449);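 note: CCND2 transcript measured by TaqMan qRT-PCR and normalised to three housekeeping genes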
Summary of the method: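 HepaRG, 48 h dosing, 8-pt half-log curve from 100 uM, 0.5% DMSO; duplicate wells. Readout: CCND2 transcript by microfluidic qRT-PCR, housekeeping-normalised; bidirectional fit vs DMSO baseline.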

[2] = read-out: Cyclin Dependent Kinase Inhibitor 1A (CDKN1A), CDKN1A (gene 1026); assay: LTEA_HepaRG_CDKN1A: Life Technologies and Expression Analysis (LTEA) Assay for Cyclin Dependent Kinase Inhibitor 1A (CDKN1A) using HepaRG (AID 2283450)
Summary of the method: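 Expression quantified by Fluidigm qRT-PCR with ACTB, GAPDH and POLR2A normalization, fitted bidirectionally against 0.5% DMSO. Cells: HepaRG, plated 48 h then treated 48 h in serum-free induction medium, top concentration 100 uM with half-log dilutions.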

[3] = read-out: Cyclin D1 (CCND1), CCND1 (gene 595); assay: LTEA_HepaRG_CCND1: Life Technologies and Expression Analysis (LTEA) Assay for Cyclin D1 (CCND1) using HepaRG (AID 2283451);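 for AC50: differentiated human HepaRG liver cells in serum-free induction medium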
Summary of the method: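 Expression of CCND1 was quantified by qRT-PCR on Fluidigm arrays using ACTB, GAPDH and POLR2A as reference genes. HepaRG cultures, plated 48 h beforehand, were dosed for 48 h at up to 100 uM (half-log, 8 points) in 0.5% DMSO.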

[4] = read-out: catalase (CAT), CAT (gene 847); assay: LTEA_HepaRG_CAT: Life Technologies and Expression Analysis (LTEA) Assay for catalase (CAT) using HepaRG (AID 2283452)
Summary of the method: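 HepaRG cells in serum-free induction medium, 0.5% DMSO vehicle, exposed 48 h in duplicate over 8 half-log concentrations from 100 uM. CAT mRNA measured by qRT-PCR, normalized to ACTB, GAPDH, POLR2A; bidirectional fit versus DMSO.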

[5] = read-out: Cytochrome P450 (CYP1A1), CYP1A1 (gene 1543); assay: LTEA_HepaRG_CYP1A1: Life Technologies and Expression Analysis (LTEA) Assay for Cytochrome P450 (CYP1A1) using HepaRG (AID 2283454)
Summary of the method: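 CYP1A1 transcript levels measured by Fluidigm qRT-PCR against three housekeeping genes, 48 h after chemical dosing of human HepaRG cells (highest concentration 100 uM, half-log steps, 0.5% DMSO vehicle). Gain or loss of signal fitted relative to DMSO.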

[6] = read-out: CFLAR gene, CFLAR (gene 8837); assay: LTEA_HepaRG_CFLAR: Life Technologies and Expression Analysis (LTEA) Assay for CFLAR gene using HepaRG (AID 2283455)
Summary of the method: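 qRT-PCR read-out (Fluidigm/TaqMan) of CFLAR mRNA, normalized to three housekeeping genes, in differentiated human HepaRG cells after 48 h chemical exposure; 8-point half-log series from 100 uM in 0.5% DMSO; bidirectional curve fitting versus DMSO.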

[7] = read-out: Forkhead box O1 (FOXO1), FOXO1 (gene 2308); assay: LTEA_HepaRG_FOXO1: Life Technologies and Expression Analysis (LTEA) Assay for Forkhead box O1 (FOXO1) using HepaRG (AID 2283456)
Summary of the method: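 HepaRG, 48 h exposure, 8-pt half-log series from 100 uM in 0.5% DMSO, duplicates; Fluidigm qRT-PCR mRNA, housekeeping-normalised; bidirectional fit vs DMSO baseline.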

[8] = read-out: growth arrest and DNA damage 45 (GADD45A), GADD45A (gene 1647); assay: LTEA_HepaRG_GADD45A: Life Technologies and Expression Analysis (LTEA) Assay for growth arrest and DNA damage 45 (GADD45A) using HepaRG (AID 2283458)
Summary of the method: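 GADD45A expression was measured by TaqMan qRT-PCR against three housekeeping genes (ACTB, GAPDH, POLR2A) after 48 h treatment of HepaRG cells. Eight-point half-log series up to 100 uM in 0.5% DMSO, run in duplicate.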

[9] = read-out: Forkhead box O3 (FOXO3), FOXO3 (gene 2309); assay: LTEA_HepaRG_FOXO3: Life Technologies and Expression Analysis (LTEA) Assay for Forkhead box O3 (FOXO3) using HepaRG (AID 2283459)
Summary of the method: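 qRT-PCR readout of FOXO3 transcript, normalized to three housekeeping genes (ACTB, GAPDH, POLR2A); gain or loss fitted against 0.5% DMSO vehicle. HepaRG cells, 48 h chemical exposure, 8-point half-log series, top 100 uM.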

[10] = read-out: ABC Transporter (ABCB1), ABCB1 (gene 5243); assay: LTEA_HepaRG_ABCB1: Life Technologies and Expression Analysis (LTEA) Assay for ABC Transporter (ABCB1) using HepaRG (AID 2283460)
Summary of the method: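 HepaRG, 48 h exposure, 8-pt half-log series from 100 uM, 0.5% DMSO vehicle, duplicates. Readout: ABCB1 transcript by Fluidigm TaqMan qRT-PCR, housekeeping-normalized; bidirectional curve fit vs DMSO baseline.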

[11] = read-out: growth arrest and DNA damage 45 (GADD45B), GADD45B (gene 4616); assay: LTEA_HepaRG_GADD45B: Life Technologies and Expression Analysis (LTEA) Assay for growth arrest and DNA damage 45 (GADD45B) using HepaRG (AID 2283461)
Summary of the method: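 Transcript level quantified by Fluidigm TaqMan qRT-PCR with three housekeeping genes for normalization, analyzed for up- or down-regulation against 0.5% DMSO. HepaRG cultures dosed 48 h at eight half-log concentrations up to 100 uM, duplicates.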

[12] = read-out: ABC Transporter (ABCC3), ABCC3 (gene 8714); assay: LTEA_HepaRG_ABCC3: Life Technologies and Expression Analysis (LTEA) Assay for ABC Transporter (ABCC3) using HepaRG (AID 2283462)
Summary of the method: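 Transcript level by TaqMan qRT-PCR, normalised to three housekeeping genes, fitted in both directions relative to vehicle. Chemicals tested in duplicate at eight half-log concentrations up to 100 uM for 48 h on HepaRG cells (0.5% DMSO).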

[13] = read-out: ABC Transporter (ABCB11), ABCB11 (gene 8647); assay: LTEA_HepaRG_ABCB11: Life Technologies and Expression Analysis (LTEA) Assay for ABC Transporter (ABCB11) using HepaRG (AID 2283463)
Summary of the method: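 HepaRG, 48 h exposure, 8-pt half-log CRC top 100 uM, 0.5% DMSO vehicle, duplicates. Readout: TaqMan qRT-PCR of ABCB11 mRNA, housekeeping-normalized (ACTB/GAPDH/POLR2A). Bidirectional fit vs DMSO baseline.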

[14] = read-out: ABC Transporter (ABCC2), ABCC2 (gene 1244); assay: LTEA_HepaRG_ABCC2: Life Technologies and Expression Analysis (LTEA) Assay for ABC Transporter (ABCC2) using HepaRG (AID 2283464)
Summary of the method: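 Endpoint is ABCC2 transcript level from qRT-PCR, normalized to three housekeeping genes and fitted bidirectionally relative to DMSO. Human HepaRG cells received test chemical for 48 h at up to 100 uM (8 points, half-log steps, 0.5% DMSO), duplicate wells.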

[15] = read-out: Broad substrate specificity ATP-binding cassette transporter ABCG2 (Homo sapiens) (UniProt Q9UNQ0); assay: LTEA_HepaRG_ABCG2: Life Technologies and Expression Analysis (LTEA) Assay for ABC Transporter (ABCG2) using HepaRG (AID 2283465)
Summary of the method: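 HepaRG, 48 h exposure, 8-pt half-log series from 100 uM, 0.5% DMSO vehicle, duplicates. Readout: ABCG2 transcript by qRT-PCR (Fluidigm array), housekeeping-normalized; bidirectional curve fit relative to DMSO baseline.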

[16] = read-out: ATP-citrate lyase (ACLY), ACLY (gene 47); assay: LTEA_HepaRG_ACLY: Life Technologies and Expression Analysis (LTEA) Assay for ATP-citrate lyase (ACLY) using HepaRG (AID 2283466)
Summary of the method: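 qRT-PCR readout of ACLY transcript after 48 h chemical treatment of HepaRG cells; expression normalized to three housekeeping genes. Eight-point half-log series, highest 100 uM, 0.5% DMSO vehicle. Gain or loss fitted against DMSO baseline.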

[17] = read-out: Peroxisomal acyl-coenzyme A oxidase 1 (ACOX1) gene, ACOX1 (gene 51); assay: LTEA_HepaRG_ACOX1: Life Technologies and Expression Analysis (LTEA) Assay for Peroxisomal acyl-coenzyme A oxidase 1 (ACOX1) gene using HepaRG (AID 2283467)
Summary of the method: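 HepaRG, 48 h chemical exposure, 8-pt half-log series from 100 uM top, 0.5% DMSO vehicle, duplicates. Readout: ACOX1 mRNA by Fluidigm qRT-PCR, housekeeping-normalized; bidirectional fit vs DMSO baseline.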

[18] = read-out: Alkaline Phosphatase, Placental (ALPP) gene, ALPP (gene 250); assay: LTEA_HepaRG_ALPP: Life Technologies and Expression Analysis (LTEA) Assay for Alkaline Phosphatase, Placental (ALPP) gene using HepaRG (AID 2283468);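 for AC50: differentiated human HepaRG liver cells in serum-free induction medium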
Summary of the method: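 ALPP transcript level, measured by qRT-PCR and normalized to three housekeeping genes (ACTB, GAPDH, POLR2A), after 48 h dosing of differentiated HepaRG in serum-free induction medium. Top concentration 100 uM with half-log dilutions (8 points, 0.5% DMSO, duplicates); bidirectional fitting relative to DMSO.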

[19] = read-out: flavin-containing dimethylaniline monooxygenases 3 (FMO3), FMO3 (gene 2328); assay: LTEA_HepaRG_FMO3: Life Technologies and Expression Analysis (LTEA) Assay for flavin-containing dimethylaniline monooxygenases 3 (FMO3) using HepaRG (AID 2283453)
Summary of the method: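 FMO3 transcript quantified by TaqMan qRT-PCR against three housekeeping genes after 48 h chemical exposure of HepaRG cells. Eight-point half-log series, top 100 uM, 0.5% DMSO vehicle; phenobarbital 1mM induction control; up- or down-regulation fitted.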

Broad substrate specificity ATP-binding cassette transporter ABCG2 (Homo sapiens), sequence (Q9UNQ0 whole entry, looked up): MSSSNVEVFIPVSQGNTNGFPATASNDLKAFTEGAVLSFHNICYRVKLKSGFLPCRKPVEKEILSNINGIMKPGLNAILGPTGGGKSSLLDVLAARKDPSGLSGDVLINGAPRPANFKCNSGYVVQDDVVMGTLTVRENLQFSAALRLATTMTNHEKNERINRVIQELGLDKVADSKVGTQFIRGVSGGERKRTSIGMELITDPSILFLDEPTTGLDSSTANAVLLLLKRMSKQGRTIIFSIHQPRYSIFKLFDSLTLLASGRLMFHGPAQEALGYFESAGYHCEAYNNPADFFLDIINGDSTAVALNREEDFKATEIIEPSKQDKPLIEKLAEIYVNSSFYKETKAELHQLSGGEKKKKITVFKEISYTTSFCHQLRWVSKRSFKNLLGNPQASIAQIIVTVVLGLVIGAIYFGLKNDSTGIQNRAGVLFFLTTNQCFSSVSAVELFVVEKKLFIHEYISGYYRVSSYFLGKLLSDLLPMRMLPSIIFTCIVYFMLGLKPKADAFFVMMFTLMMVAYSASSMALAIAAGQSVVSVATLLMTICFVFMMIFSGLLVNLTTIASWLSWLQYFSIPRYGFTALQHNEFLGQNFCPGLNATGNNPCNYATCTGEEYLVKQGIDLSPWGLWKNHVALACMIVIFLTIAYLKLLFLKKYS

N#Cc1nn(-c2c(Cl)cc(C(F)(F)F)cc2Cl)c(N)c1S(=O)C(F)(F)F (centres undefined)
outcome [1]: inactive | AC50 [2]: 32.5 µM (active) | AC50 [3]: 83.4 µM (active) | AC50 [4]: 29.5 µM (active) | AC50 [5]: 14.9 µM (active) | AC50 [6]: 50.2 µM (active) | AC50 [7]: 87.4 µM (active) | AC50 [8]: 74.2 µM (active) | outcome [9]: inactive | AC50 [10]: 11.4 µM (active) | AC50 [11]: 90.7 µM (active) | outcome [12]: inactive | AC50 [13]: 27.8 µM (active) | outcome [14]: inactive | AC50 [15]: 23.5 µM (active) | outcome [16]: inactive | AC50 [17]: 50.2 µM (active) | AC50 [18]: 11.5 µM (active)

CCCCOC(=O)c1ccccc1C(=O)OCCCC
outcome [1]: inactive | outcome [2]: inactive | outcome [3]: inactive | outcome [4]: inactive | outcome [5]: inactive | outcome [6]: inactive | outcome [7]: inactive | outcome [8]: inactive | outcome [9]: inactive | outcome [10]: inactive | outcome [11]: inactive | outcome [12]: inactive | outcome [13]: inactive | outcome [14]: inactive | outcome [15]: inactive | outcome [16]: inactive | outcome [17]: inactive | outcome [18]: inactive

CCOP(=S)(OCC)SCn1c(=O)oc2cc(Cl)ccc21
outcome [1]: inactive | outcome [2]: inactive | outcome [3]: inactive | outcome [4]: inactive | outcome [19]: inactive | outcome [6]: inactive | outcome [7]: inactive | outcome [8]: inactive | outcome [9]: inactive | outcome [10]: inactive | outcome [11]: inactive | outcome [12]: inactive | outcome [13]: inactive | outcome [14]: inactive | outcome [15]: inactive | outcome [16]: inactive | outcome [17]: inactive | outcome [18]: inactive
